An excerpt weighted towards active compounds, which were near 0.46% of everything screened.
CaV13 ICDI inh = Disruptors of the CACNA1D IQ motif to Ca2+-dependent inactivation inhibitor domain association, primary screening, Förster resonance energy transfer in intact living …; HEK cells, CFP/YFP FRET ICDI-IQ, plate reader, 10 min; percent FRET-ratio fall versus neutral wells; inhibition, % at 12.3 µM; 340,000 tested, 0.098% active; AID 743397;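 active means mean replicate inhibition of at least 30% and at least 1% of replicates passing that level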;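 further: 0% = median of the neutral control wells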
PglD DTNB = C. jejuni PglD acetyltransferase inhibitors, primary screen, biochemical, DTNB colorimetric, single point. 360,000 tested, 0.098% active. AID 602405, 2012. UDP-N-acetylbacillosamine N-acetyltransferase PglD (Campylobacter jejuni). purified PglD enzyme, DTNB colorimetric CoA detection. inhibition, % at 12.5 µM; in the data active means inhibition above about 16%, passing the limit was not always enough
PGC1a acetyl inh = inhibitors of PGC1a acetylation signal, primary screen, cell-based, U2OS, AlphaScreen, inhibitor mode; AlphaScreen anti-acetyl-lysine; with virally co-expressed GCN5 acetyltransferase; inhibition, % at 15.6 µM; 350,000 tested, 0.17% active; AID 651687, 2012;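 active means every replicate shows inhibition of at least 40%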;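 further: 0% = neutral control wells and 100% = positive control wells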
PDI turbidity = inhibitors of human PDI, primary screen, biochemical, turbidity, single point, plate reader; PDI insulin aggregation turbidity, A650, 90 min; inhibition, % at 10 µM; 350,000 tested, 0.052% active; AID 588391, 2011;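 active means mean inhibition across replicates of 30% or more, whatever share of single replicates reach that level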
ERp5 inh = inhibitors of ERp5-driven insulin aggregation, primary screen, biochemical, turbidity, absorbance 650 nm, single point; 90 min; Protein disulfide-isomerase A6 (Homo sapiens), Q15084; 350,000 tested, 0.05% active; inhibition, % at 9.99 µM;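 active means mean replicate inhibition above about 25%, with every replicate also reaching it, limit read from the data, passing the limit was not always enough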
ERAP1 HTS inh = human ERAP1 aminopeptidase inhibitors, primary screen, biochemical, single point, plate reader | inhibition, % at 10.7 µM | Endoplasmic reticulum aminopeptidase 1 (Homo sapiens), Q9NZ08 | recombinant ERAP1, Leu-AMC fluorescence, 60 min | AID 652197, 2013 | 340,000 tested, 0.15% active;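 active means mean replicate inhibition of at least 30%, or all replicates individually reaching that 30% level; inactive means mean below 30% and not every replicate reaching it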;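 further: 0% = neutral control wells and 100% = L-leucinethiol positive control wells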
* = called active by the depositor; nt = no result shown; ! = not confirmed by another sample.

SMILES	CaV13 ICDI inh	PglD DTNB	PGC1a acetyl inh	PDI turbidity	ERp5 inh	ERAP1 HTS inh
C[C@H]1CN([C@@H](C)CO)S(=O)(=O)c2ccc(C#CCN(C)C)cc2O[C@@H]1CN(C)Cc1ccccc1F	nt	5	-27	nt	0	6
Cc1ccc(-c2ccc3c(c2)O[C@H](CN(C)C(=O)Nc2ccc(C(F)(F)F)cc2)[C@@H](C)CN([C@@H](C)CO)S3(=O)=O)cc1	nt	0	8	nt	3	-1
CCCCCCc1c(C)c2ccc(OCC(=O)N[C@@H](Cc3ccccc3)C(=O)O)cc2oc1=O	nt	3	-8	nt	-2	32*
COCC(=O)Nc1ccc2c(c1)C(=O)N(C)[C@H]1CC[C@H](CC(=O)NCc3cccc(F)c3)O[C@H]1CO2	nt	3	0	nt	nt	nt
O=C(Nc1ccncc1)C1CCN(S(=O)(=O)c2cccc(C(F)(F)F)c2)CC1	-2	-2	-4	0	27*	1
CCN(CC)S(=O)(=O)c1cc(NC(=O)c2ccc(-n3cncn3)c([N+](=O)[O-])c2)ccc1C	-2	-2	9	-5	25*	3
C[C@@H]1CN([C@H](C)CO)C(=O)CCCn2nncc2CO[C@@H]1CN(C)S(=O)(=O)c1cn(C)cn1	-6	-4	101*!	11	10	-8
CN1CCc2c(sc(NC(=O)c3ccco3)c2C(N)=O)C1	-5	0	3	-4	4	1
Cc1n[nH]c(=O)c2c(NC(=O)CSc3nnnn3-c3ccc(O)cc3)oc(C)c12	-6	-4	nt	43*	-10	2
COc1cc(C2=NOC(C(=O)NCc3cccnc3)C2)cc(OC)c1OC (stereo not given)	-20	-5	2	4	-1	0
Clc1ccccc1CN1CCSCC1	-19	5	47*	-1	2	-3
COc1cc(C(=O)OCC(C)=O)cc(NC(=O)c2ccco2)c1OC	179*	1	nt	-50	5	nt
O=C(NCc1nnnn1-c1ccc(Cl)cc1)C1CC(=O)N(c2ccc(F)cc2)C1 (stereo not given)	36*	-3	-10	3	-2	-2
C[C@H]1CN([C@@H](C)CO)C(=O)Cc2cc(NC(=O)Nc3cccc4ccccc34)ccc2O[C@H]1CN(C)C(=O)Nc1cccc2ccccc12	nt	-2	9	nt	26*	0
CNC[C@@H]1OCCCC[C@H](C)Oc2ccc(NC(=O)c3ccncc3)cc2C(=O)N([C@@H](C)CO)C[C@H]1C	nt	nt	-2	nt	nt	nt
CC(=O)OC[C@]12CC[C@H]3[C@@](C)(CC[C@H]4C(C)(C)CCC[C@]34C)[C@@H]1CC(C1=CC(=O)OC1O)O2 (stereo not given in full)	nt	6	87*	nt	0	3
CCCCOc1ccccc1C1C(C(=O)OC)=CN(CC)C=C1C(=O)OC	nt	3	-9	-3	nt	nt
CC1CCN(C(=O)COc2cccc3c2CCN(Cc2ccccc2)C3=O)CC1	91*	-2	4	-1	-1	1
C[C@@H]1CN([C@H](C)CO)S(=O)(=O)c2ccc(-c3ccc(C#N)cc3)cc2O[C@@H]1CN(C)C	nt	1	3	nt	0	-3
COCCn1c(=N)c(S(=O)(=O)c2ccc(F)cc2)cc2c(=O)n3ccccc3nc21	104*	-4	4	9	9	-75
Cc1cccc2sc(N(CCCN(C)C)C(=O)c3nc4ccccc4s3)nc12	-10	-7	5	8	nt	nt
CCCN1C[C@@H](C)[C@H](OC)CN(C)C(=O)c2ccc(NC(=O)Nc3ccccc3F)cc2OC[C@@H]1C	nt	1	5	nt	3	2
COc1ccc(CCNC(=O)CSc2cn(Cc3cccc(C)c3)c3ccccc23)cc1OC	49*	5	nt	nt	1	1
O=C(CN(C(=O)CNC(=O)c1cccs1)c1ccc(F)cc1)NC1CCCC1	-3	3	35	1	-2	-6
Cc1ccc(-c2cnc3c(c2)C(=O)N([C@@H](C)CO)C[C@@H](C)[C@H](CN(C)C)O3)cc1	nt	-2	109*	nt	-2	3
C[n+]1ccccc1/C=C/c1ccc2ncccc2c1	-3	-6	nt	1	-2	40*
O=C(/C=C/c1cccnc1)c1cccc(O)c1	-2	-1	nt	44*	4	-3
CN1CCN(/N=C/c2ccc(N(c3ccccc3)c3ccccc3)cc2)CC1	-19	5	56*	-1	1	-1

Source: PubChem BioAssay (Broad Institute)
